# Where a name gives a salt, the structure may show the parent alone.
# Assays:
# Conditions in all cases: treatment time: 24 h
# A549-ACTB-RAB5A [1] = experiment: lowest phenotypically active concentration; higher = less potent
# Summary of the method: (§1)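 After 24 h at 0.3, 1, 3 or 9 µM, with four wells per treatment, fifteen gene-edited A549, HepG2 and WPMY1 reporter lines carrying BFP, GFP and RFP/FusionRed were imaged live. Each well's live-cell features were expressed relative to solvent control wells. Deviation required ≥3 of 4 wells past the 95th percentile of control Euclidean distances, and reproducibility a median replicate Pearson correlation over the 95th percentile of non-replicates. Phenotypic activity rested on both.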
# A549-CANX-COX4 [2] = experiment: as above
# Summary of the method: as §1
# A549-GM130-SQSTM1 [3] = experiment: as above
# Summary of the method: as §1
# A549-TP53BP1-CLTA [4] = experiment: as above
# Summary of the method: as §1
# A549-TUBA1B-RELA [5] = experiment: as above
# Summary of the method: as §1
# HepG2-GM130-SQSTM1 [6] = experiment: as above
# Summary of the method: as §1
# A549-ACTB-RAB5A [7] = experiment: phenotypically active (imaging signature differs from DMSO and reproducible) at any of 0.3-9 uM (binary (1 = active, 0 = inactive)); higher = active
# Summary of the method: as §1
# A549-CANX-COX4 [8] = experiment: as above
# Summary of the method: as §1
# A549-GM130-SQSTM1 [9] = experiment: as above
# Summary of the method: as §1
# A549-TP53BP1-CLTA [10] = experiment: as above
# Summary of the method: as §1
# A549-TUBA1B-RELA [11] = experiment: as above
# Summary of the method: as §1
# HepG2-ACTB-RAB5A = experiment: as above
# Summary of the method: as §1
# HepG2-CANX-COX4 = experiment: as above
# Summary of the method: as §1
# HepG2-GM130-SQSTM1 [12] = experiment: as above
# Summary of the method: as §1
# HepG2-TP53BP1-CLTA = experiment: as above
# Summary of the method: as §1
# HepG2-TUBA1B-RELA = experiment: as above
# Summary of the method: as §1
# WPMY1-CANX-COX4 = experiment: as above
# Summary of the method: as §1
# WPMY1-GM130-SQSTM1 = experiment: as above
# Summary of the method: as §1
# WPMY1-TP53BP1-CLTA = experiment: as above
# Summary of the method: as §1
# WPMY1-TUBA1B-RELA = experiment: as above
# Summary of the method: as §1
Compound,lowest phenotypically active concentration (A549-ACTB-RAB5A [1]) [µM],lowest phenotypically active concentration (A549-CANX-COX4 [2]) [µM],lowest phenotypically active concentration (A549-GM130-SQSTM1 [3]) [µM],lowest phenotypically active concentration (A549-TP53BP1-CLTA [4]) [µM],lowest phenotypically active concentration (A549-TUBA1B-RELA [5]) [µM],lowest phenotypically active concentration (HepG2-GM130-SQSTM1 [6]) [µM],phenotypically active (A549-ACTB-RAB5A [7]),phenotypically active (A549-CANX-COX4 [8]),phenotypically active (A549-GM130-SQSTM1 [9]),phenotypically active (A549-TP53BP1-CLTA [10]),phenotypically active (A549-TUBA1B-RELA [11]),phenotypically active (HepG2-ACTB-RAB5A),phenotypically active (HepG2-CANX-COX4),phenotypically active (HepG2-GM130-SQSTM1 [12]),phenotypically active (HepG2-TP53BP1-CLTA),phenotypically active (HepG2-TUBA1B-RELA),phenotypically active (WPMY1-CANX-COX4),phenotypically active (WPMY1-GM130-SQSTM1),phenotypically active (WPMY1-TP53BP1-CLTA),phenotypically active (WPMY1-TUBA1B-RELA)
COc1c(C)cnc(Cn2cnc3c(Cl)nc(N)nc32)c1C,≤ 0.3,≤ 0.3,≤ 0.3,≤ 0.3,≤ 0.3,≤ 0.3,1 (active),1 (active),1 (active),1 (active),1 (active),1 (active),1 (active),1 (active),1 (active),1 (active),1 (active),1 (active),1 (active),1 (active)
O=C(CCCCSc1nc(-c2ccc(-c3ccccc3)cc2)cc(=O)[nH]1)NO,≤ 0.3,1,≤ 0.3,≤ 0.3,≤ 0.3,≤ 0.3,1 (active),1 (active),1 (active),1 (active),1 (active),1 (active),1 (active),1 (active),1 (active),1 (active),1 (active),1 (active),1 (active),1 (active)
Oc1cccc(Nc2ccnc3cc(-c4cccc(CN5CCOCC5)c4)sc23)c1 [LCB 03-0110 dihydrochloride],1,3,1,3,1,3,1 (active),1 (active),1 (active),1 (active),1 (active),1 (active),1 (active),1 (active),1 (active),1 (active),1 (active),1 (active),1 (active),1 (active)
COc1ccc2[nH]c(C(=O)c3ccccc3)cc2c1,≤ 0.3,≤ 0.3,≤ 0.3,≤ 0.3,≤ 0.3,≤ 0.3,1 (active),1 (active),1 (active),1 (active),1 (active),1 (active),1 (active),1 (active),1 (active),1 (active),1 (active),1 (active),1 (active),1 (active)
Cc1c[nH]c2nccc(Oc3c(F)cc(Nc4cc(Cl)nc(N)n4)cc3F)c12,≤ 0.3,≤ 0.3,≤ 0.3,≤ 0.3,1,≤ 0.3,1 (active),1 (active),1 (active),1 (active),1 (active),1 (active),1 (active),1 (active),1 (active),1 (active),1 (active),1 (active),1 (active),1 (active)
CCC(=O)N1CCN(c2ccc(-n3c(=O)ccc4cnc5ccc(-c6cnc7ccccc7c6)cc5c43)cc2C(F)(F)F)CC1 [Torin 1],≤ 0.3,≤ 0.3,≤ 0.3,≤ 0.3,≤ 0.3,≤ 0.3,1 (active),1 (active),1 (active),1 (active),1 (active),1 (active),1 (active),1 (active),1 (active),1 (active),1 (active),1 (active),1 (active),1 (active)
